PubChem BioAssay (NCATS)
Inconclusive results are not listed. Activity calls are given as the source filed them. Calls come from the whole dose curve; as a rule, active = well fitted curve in the direction sought with a large enough effect; inconclusive = small, poorly fitted or top-dose-only effect, or another doubt; inactive = no such curve, though single readings can be large; an effect the other way counts as inactive or inconclusive.

Key:
[1] = target: Cytochrome P450 3A7 (Homo sapiens) (UniProt P24462); experiment: Cytochrome P450 family 3 subfamily A member 7 (CYP3A7) small molecule antagonists: luciferase biochemical qHTS assay (AID 1963596); details: P450-Glo CYP3A7 enzyme luminescence, 1 h; series mostly up to 57.4 µM; note: % is set by controls: 0 for no effect and ±100 for the full control effect; nearly all actives have a fitted effect of over 40% in size
Chain of Cytochrome P450 3A7 (Homo sapiens) (P24462 whole entry, looked up): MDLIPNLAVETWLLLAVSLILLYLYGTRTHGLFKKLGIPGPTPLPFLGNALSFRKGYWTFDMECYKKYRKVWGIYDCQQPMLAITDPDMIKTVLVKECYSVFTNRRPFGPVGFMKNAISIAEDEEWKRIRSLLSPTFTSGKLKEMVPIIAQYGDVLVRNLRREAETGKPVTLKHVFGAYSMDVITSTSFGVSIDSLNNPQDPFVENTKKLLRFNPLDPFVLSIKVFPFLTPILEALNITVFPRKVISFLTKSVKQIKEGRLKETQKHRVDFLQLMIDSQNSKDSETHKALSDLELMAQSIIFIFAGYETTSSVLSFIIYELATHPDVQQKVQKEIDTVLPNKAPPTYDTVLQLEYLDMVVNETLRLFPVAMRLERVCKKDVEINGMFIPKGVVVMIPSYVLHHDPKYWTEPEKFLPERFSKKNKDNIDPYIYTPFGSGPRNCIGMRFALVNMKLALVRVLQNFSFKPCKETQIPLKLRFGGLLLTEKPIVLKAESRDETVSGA
Outline: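 Luminescence from luciferin released by CYP3A7 from a proluciferin substrate, read 20 min after detection reagent. Compound and enzyme-substrate mix sat 10 min before NADPH regeneration solution; reaction ran 1 h at room temperature.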

[2] = Viability qHTS for spleen associated tyrosine kinase inhibitor (SYKi) naive MV4-11 cells (AID 1963823); details: MV4-11 AML viability, CellTiter-Glo luminescence, 72 h; series mostly up to 45 µM; note: nearly all actives have a fitted effect of over 40% in size
Outline: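 Read-out: CellTiter-Glo luminescence. Exposure: 72 hr, 37 C, 5% CO2, 95% humidity. Cells: MV4-11 without SYK inhibitor history, 500/well, qHTS format.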

[3] = Viability qHTS for spleen associated tyrosine kinase inhibitor (SYKi) drug resistant MV4-11 cells (AID 1963824); details: SYKi-resistant MV4-11 viability, CellTiter-Glo, 72 h; series mostly up to 45 µM; note: nearly all actives have a fitted effect of over 35% in size
Outline: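 SYK-inhibitor-resistant MV4-11 AML cells were seeded at 500 per well onto compound and cultured 72 hours (37 °C, 5% CO2). CellTiter-Glo was then added, and after 10 min at room temperature, luminescence gave viability.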

[4] = Cellular viability qHTS for adrenocortical cancer (ACC) cell line SW-13 (AID 1963989); details: SW-13 ACC cells viability, CellTiter-Glo, 48 h; activity (max response): hits give low values;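 note: cells grown in serum-free medium with ITS supplement; % is set by controls: 0 for no effect and ±100 for the full control effect; nearly all actives have a fitted effect of over 65% in size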
Outline: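 Viability was read as CellTiter-Glo luminescence after 48 h compound treatment (up to 46 uM final) of SW-13 cells grown serum-free; titration curves were fit with a four-parameter logistic model to give IC50 and efficacy.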

[5] = Cellular viability qHTS for adrenocortical cancer (ACC) cell line NCI-H295R (AID 1963990); details: CellTiter-Glo ATP luminescence, 48 h; series mostly up to 46.1 µM;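 note: 0% = DMSO only wells and -100% = full killing with cytotoxic reference compound; nearly all actives have a fitted effect of over 60% in size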
Outline: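 CellTiter-Glo ATP luminescence, read 48 h after compound addition, measured viability of NCI-H295R adrenocortical cells grown serum-free with ITS. Final concentrations spanned up to 46 uM. Data normalized to DMSO and doxorubicin, fitted for IC50 and maximal response.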

C#CCN(C)Cc1ccccc1
inactive: Potency [1] | Potency [2] | Potency [3] | activity (max response) [4] 11.7% | Potency [5]

Nc1nnnn1-c1ccccc1
inactive: Potency [1] | Potency [2] | Potency [3] | activity (max response) [4] 1.62% | Potency [5]

CCN(CC)C(=O)Nc1ccc(OCC(O)CNC(C)(C)C)c(C(C)=O)c1 (stereo not given)
inactive: Potency [1] | Potency [2] | Potency [3] | activity (max response) [4] 12% | Potency [5]

C[C@](N)(Cc1ccc(O)cc1)C(=O)O
inactive: activity change, negative = inhibition [1] 1.38% [at 4.83 µM] | viability (% of control) [2] 79.1% [at 4.97 µM] | viability, % of control [3] 90.5% [at 4.97 µM] | activity (max response) [4] -6.01% | activity change, negative = viability loss [5] -1.14% [at 3.81 µM]

O=c1[nH]c2ccccc2c(=O)n1CCCl
inactive: Potency [1] | Potency [2] | Potency [3] | activity (max response) [4] 10.7% | Potency [5]

O=C(O)CC(O)C(=O)O (stereo not given)
inactive: Potency [1] | Potency [2] | Potency [3] | activity (max response) [4] 12.9% | Potency [5]

O=C(O)c1ccccc1O
inactive: Potency [1] | Potency [2] | Potency [3] | activity (max response) [4] 13.2% | Potency [5]

NS(=O)(=O)c1ccc(C(=O)O)cc1
inactive: Potency [1] | Potency [2] | Potency [3] | activity (max response) [4] 11.4% | Potency [5]

O=C(NCN1CCOCC1)c1cnccn1
inactive: Potency [1] | Potency [2] | Potency [3] | activity (max response) [4] -5.4% | Potency [5]

CN1CCOC(c2ccccc2)c2ccccc2C1 (stereo not given)
inactive: Potency [1] | Potency [2] | Potency [3] | activity (max response) [4] -0.385% | Potency [5]

CCOC(=O)c1ccc(OCCN2C[C@H](O)[C@@H](O)[C@H](O)[C@H]2CO)cc1
inactive: Potency [1] | Potency [2] | Potency [3] | activity (max response) [4] -1.86% | Potency [5]
